Data from PubChem BioAssay (EPA / NIEHS).
Active and inactive are the calls of the source. How the source made its calls: active means hit-call score of the fitted dose curve at least 0.9, where 1 is the maximum; inactive means score below 0.9.

Assay: ATG_ISRE_CIS: Attagene CIS-FACTORIAL HepG2 Assay for human Interferon Regulatory Factor 1 (IRF1) binding to an Interferon-Stimulated Response Element (ISRE) (AID 2282948)
Settings: HepG2 ISRE cis-reporter (Attagene), mRNA transcription readout; actives raise or lower the signal
Method in brief: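 Uses HepG2 liver cells transfected with cis-regulated reporters and measures mRNA 24 h post-dosing through RT-PCR, primer-extension labelling and capillary electrophoresis, with DMSO as negative control.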

SMILES | outcome | AC50
NC(N)=NC(N)=NCCc1ccccc1 | inactive | –
CN1CCc2cccc3c2[C@H]1Cc1ccc(O)c(O)c1-3 | – | 13.3 µM (active)
CCC(=O)OC/C=C(\C)CCC=C(C)C | inactive | –
C/C=C(\C)C(=O)OC/C=C(\C)CCC=C(C)C | inactive | –
S=c1[nH][nH]c(=S)s1 | inactive | –
O=C1OC2(c3ccc(O)cc3Oc3cc(O)ccc32)c2ccccc21 | inactive | –
CC(C)Cc1ccc(C(C)C(=O)O)cc1 (configuration not stated) | inactive | –
NC(=O)c1cnccn1 | inactive | –
CC1=CC(C)C(C=O)C(C)C1 (configuration not stated) (tested in a mixture with another compound) | inactive | –
CC(C)(C)C1CCC(O)CC1 (configuration not stated) | inactive | –
CCCCOC(=O)C(C)OC(=O)CCC (configuration not stated) | inactive | –
O=C(O)c1ccc(C(=O)O)c(C(=O)O)c1 | inactive | –
CC(CCO)CC(C)(C)C (configuration not stated) | inactive | –
O=S(=O)(O)CCCN1CCOCC1 | inactive | –
CCO[Si](CCC#N)(OCC)OCC | inactive | –
C=C(C)C(=O)OCCC(C)OC(=O)C(=C)C (configuration not stated) | inactive | –
CC(=O)N(C)C | inactive | –

SMILES | outcome | AC50
O=c1cc(-c2ccc(O)cc2)oc2cc(O)cc(O)c12 | – | 31 µM (active)
CC1=CC(O)CC(C)(C)C1 (configuration not stated) | inactive | –
CCC(=O)OCC=Cc1ccccc1 | inactive | –
CCCCC1CCCCC(=O)O1 (configuration not stated) | inactive | –
CCCCCCCCCO | inactive | –
CC(C)(O)CCc1ccccc1 | inactive | –
CN(C)CCC=C1c2ccccc2CCc2ccccc21 | – | 21.5 µM (active)
CCOC(=O)COC(=O)c1ccccc1C(=O)OCC | inactive | –
O=C(O)CS | inactive | –
CC(C)(CO)CO | inactive | –
CCCCOCCOCCO | inactive | –
Brc1cc(Br)cc(Br)c1 | inactive | –
CC(C)Cc1ccccc1 | inactive | –
COc1ccc(OC)cc1 | inactive | –
Nc1ccc(O)c(N)c1 | inactive | –
CCCC1CCC(=O)CC1 | inactive | –
N=C1N=C(N)c2ccccc21 | – | 74.1 µM (active)

Assay: ATG_M_32_CIS: Attagene CIS-FACTORIAL HepG2 Assay for M32 Transcription Factor (Internal Marker) (AID 2282949);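 further: background control marker of the multiplexed CIS panel rather than a real target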
Settings: HepG2 Attagene cis-factorial M32 reporter, mRNA; actives raise or lower the signal
Method in brief: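 HepG2 transfectants (cis-regulated reporter transcription units) dosed 24 h. Reporter mRNA by RT-PCR plus CE, analysed as gain or loss relative to DMSO.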

SMILES | outcome
NC(N)=NC(N)=NCCc1ccccc1 | inactive
CN1CCc2cccc3c2[C@H]1Cc1ccc(O)c(O)c1-3 | inactive
CCC(=O)OC/C=C(\C)CCC=C(C)C | inactive
C/C=C(\C)C(=O)OC/C=C(\C)CCC=C(C)C | inactive
S=c1[nH][nH]c(=S)s1 | inactive
O=C1OC2(c3ccc(O)cc3Oc3cc(O)ccc32)c2ccccc21 | inactive
CC(C)Cc1ccc(C(C)C(=O)O)cc1 (configuration not stated) | inactive
NC(=O)c1cnccn1 | inactive
CC1=CC(C)C(C=O)C(C)C1 (configuration not stated) (tested in a mixture with another compound) | inactive
CC(C)(C)C1CCC(O)CC1 (configuration not stated) | inactive
CCCCOC(=O)C(C)OC(=O)CCC (configuration not stated) | inactive
O=C(O)c1ccc(C(=O)O)c(C(=O)O)c1 | inactive
CC(CCO)CC(C)(C)C (configuration not stated) | inactive
O=S(=O)(O)CCCN1CCOCC1 | inactive
CCO[Si](CCC#N)(OCC)OCC | inactive
C=C(C)C(=O)OCCC(C)OC(=O)C(=C)C (configuration not stated) | inactive
CC(=O)N(C)C | inactive

SMILES | outcome
O=c1cc(-c2ccc(O)cc2)oc2cc(O)cc(O)c12 | inactive
CC1=CC(O)CC(C)(C)C1 (configuration not stated) | inactive
CCC(=O)OCC=Cc1ccccc1 | inactive
CCCCC1CCCCC(=O)O1 (configuration not stated) | inactive
CCCCCCCCCO | inactive
CC(C)(O)CCc1ccccc1 | inactive
CN(C)CCC=C1c2ccccc2CCc2ccccc21 | inactive
CCOC(=O)COC(=O)c1ccccc1C(=O)OCC | inactive
O=C(O)CS | inactive
CC(C)(CO)CO | inactive
CCCCOCCOCCO | inactive
Brc1cc(Br)cc(Br)c1 | inactive
CC(C)Cc1ccccc1 | inactive
COc1ccc(OC)cc1 | inactive
Nc1ccc(O)c(N)c1 | inactive
CCCC1CCC(=O)CC1 | inactive
N=C1N=C(N)c2ccccc21 | inactive

Assay: ATG_M_06_CIS: Attagene CIS-FACTORIAL HepG2 Assay for M06 Transcription Factor (Internal Marker) (AID 2282950)
Settings: HepG2 Attagene CIS-FACTORIAL M06 internal marker reporter; actives raise or lower the signal
Method in brief: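 One of many multiplexed endpoints: HepG2 reporter mRNA after 24 h dosing, detected by RT-PCR and capillary electrophoresis fluorescence; gain or loss of signal analysed against DMSO.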

SMILES | outcome
NC(N)=NC(N)=NCCc1ccccc1 | inactive
CN1CCc2cccc3c2[C@H]1Cc1ccc(O)c(O)c1-3 | inactive
CCC(=O)OC/C=C(\C)CCC=C(C)C | inactive
C/C=C(\C)C(=O)OC/C=C(\C)CCC=C(C)C | inactive
S=c1[nH][nH]c(=S)s1 | inactive
O=C1OC2(c3ccc(O)cc3Oc3cc(O)ccc32)c2ccccc21 | inactive
CC(C)Cc1ccc(C(C)C(=O)O)cc1 (configuration not stated) | inactive
NC(=O)c1cnccn1 | inactive
CC1=CC(C)C(C=O)C(C)C1 (configuration not stated) (tested in a mixture with another compound) | inactive
CC(C)(C)C1CCC(O)CC1 (configuration not stated) | inactive
CCCCOC(=O)C(C)OC(=O)CCC (configuration not stated) | inactive
O=C(O)c1ccc(C(=O)O)c(C(=O)O)c1 | inactive
CC(CCO)CC(C)(C)C (configuration not stated) | inactive
O=S(=O)(O)CCCN1CCOCC1 | inactive
CCO[Si](CCC#N)(OCC)OCC | inactive
C=C(C)C(=O)OCCC(C)OC(=O)C(=C)C (configuration not stated) | inactive
CC(=O)N(C)C | inactive

SMILES | outcome
O=c1cc(-c2ccc(O)cc2)oc2cc(O)cc(O)c12 | inactive
CC1=CC(O)CC(C)(C)C1 (configuration not stated) | inactive
CCC(=O)OCC=Cc1ccccc1 | inactive
CCCCC1CCCCC(=O)O1 (configuration not stated) | inactive
CCCCCCCCCO | inactive
CC(C)(O)CCc1ccccc1 | inactive
CN(C)CCC=C1c2ccccc2CCc2ccccc21 | inactive
CCOC(=O)COC(=O)c1ccccc1C(=O)OCC | inactive
O=C(O)CS | inactive
CC(C)(CO)CO | inactive
CCCCOCCOCCO | inactive
Brc1cc(Br)cc(Br)c1 | inactive
CC(C)Cc1ccccc1 | inactive
COc1ccc(OC)cc1 | inactive
Nc1ccc(O)c(N)c1 | inactive
CCCC1CCC(=O)CC1 | inactive
N=C1N=C(N)c2ccccc21 | inactive
